Rows were chosen to be rich in hits. Some 6.6% of all compounds tested hit in one or more screens of this group.
HT1080NT lethal: qHTS for induction of synthetic lethality in tumor cells producing 2HG: qHTS for the HT-1080-NT fibrosarcoma cell line; HT-1080-NT fibrosarcoma viability, CellTiter-Glo ATP luminescence, 48 h; Potency, µM (highest dose often 46.1 µM), most hits filed as cytotoxic; 1.6% of 360,000 active; AID 686970, 2013;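 note: NT is the 2HG producing partner of a matched IDH1 knockdown line; nearly all actives have a fitted effect of over 55% in size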
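A 48-hour cytotoxicity screen used HT-1080-NT cells plated 2 hours before compound delivery. ATP-based CellTiter-Glo luminescence measured viability, normalized to DMSO and no-cell controls.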
TGFb inhibitor: qHTS for Inhibitors of TGF-b. Potency, µM (doses to about 46.1 µM), actives largely listed as inhibitors. HepG2 CAGA-GFP TGF-b/SMAD3 reporter, GFP fluorescence, 18 h; TGF-beta stimulated, 500 pg/mL final. 1.2% of 410,000 active. AID 588855, 2011; note: nearly all actives have a fitted effect of over 65% in size
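HEPG2 CAGA-GFP, 1000 cells/well; 2 h settle, 37 C; cpd via pin tool; TGF-b 500 pg/mL final; 18 h, 37 C; GFP imaging ex488/em500-530; %Activity normalised to -TGF-b and +DMSO controls; CRC fit, curve class.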
KB-V1 MDR tox: qHTS assay for MDR1-selective chemotherapeutics: Primary screen using the drug-selected MDR subline cells KB-V1 | AID 1347076, 2019 | Potency, µM (doses to about 46.1 µM), usual class: cytotoxic | 3.4% of 400,000 active | KB-V1 MDR cells viability, CellTiter-Glo, 72 h; note: nearly all actives have a fitted effect of over 60% in size
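qHTS viability screen in drug-selected KB-V1 MDR cells: 72 h compound treatment at 37 degrees C, ATP luminescence end point.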
HT1080 IDH1KD tx: qHTS for induction of synthetic lethality in tumor cells producing 2HG: qHTS for the HT-1080-IDH1KD cell line; HT-1080 IDH1 knockdown viability, ATP luminescence, 48 h; Potency, µM (titrated, usually from 46.1 µM), hits mostly cytotoxic; 2% of 360,000 active; AID 686971, 2013
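HT-1080-IDH1KD cells (IDH1 knocked down), 750/well in RPMI with 5% FBS, treated with compound 48 h at 37 degrees C. Viability by CellTiter-Glo luminescence, normalised to DMSO and no-cell wells; concentration-response curves classed.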
KB-3-1 cytotox: qHTS assay for MDR1-selective chemotherapeutics: Primary screen using the parental adenocarcinoma cell KB-3-1. KB-3-1 viability, CellTiter-Glo ATP luminescence, 72 h. 1.4% of 400,000 active. Potency, µM (highest dose often 46.1 µM), actives largely listed as cytotoxic; note: nearly all actives have a fitted effect of over 60% in size
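Cytotoxicity measured as CellTiter-Glo luminescence after 72 h at 37 C. Compound titrations were pinned onto drug-naive KB-3-1 parental adenocarcinoma cells grown in DMEM with 10% FBS, and normalized data fitted to concentration-response curves.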
HepG2 viability: qHTS for Inhibitors of TGF-b: Cytotox Counterscreen | Potency, µM (doses to about 46.1 µM), hits mostly cytotoxic | AID 588856, 2011 | HepG2 CAGA-GFP viability, ATP luminescence, 18 h | 0.76% of 410,000 active
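HepG2 CAGA-GFP cells (1000/well, DMEM with 1% FBS) received compound, then TGF-beta at 500 pg/mL final, and were incubated 18 hours at 37 degrees C. Viability was read by CellTiter-Glo luminescence. Media-only wells were set as complete cell-killing and DMSO as no toxicity.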
Hits are given with their value; 0 = inactive; ? = inconclusive; - = no result given. Calls come from the whole dose curve; as a rule, active = well fitted curve in the direction sought with a large enough effect; inconclusive = small, poorly fitted or top-dose-only effect, or another doubt; inactive = no such curve, though single readings can be large; an effect the other way counts as inactive or inconclusive.

SMILES	HT1080NT lethal	TGFb inhibitor	KB-V1 MDR tox	HT1080 IDH1KD tx	KB-3-1 cytotox	HepG2 viability
Cc1ccc(NC(=S)NC(NC(=O)c2ccccc2)C(Cl)(Cl)Cl)c(C)c1 (centres undefined)	?	?	16µM	?	?	0
Cc1ccc(S(=O)(=O)N(CC(=O)N2CCc3ccccc3C2)c2ccc(C)c(C)c2)cc1	-	?	0	-	0	0
CCOC(=O)C1CCN(C(=O)CN(C)S(=O)(=O)c2cc(C)ccc2OC)CC1	0	0	23.1µM	0	0	0
CC(C)(C)c1ccc(C(=O)N2CCC(c3nc4ccccc4o3)CC2)cc1	-	?	-	-	-	0
O=C(OCC(=O)N1CCCC1)c1c[nH]c2ccccc12	0	0	0	0	0	0
CC(=O)c1cccc(NC(=O)C2Cc3c(-c4cccc(C(N)=O)c4)ccnc3O2)c1 (centres undefined)	?	0	0	0	0	0
O=C(CN1Cc2ccccc2C1=O)Nc1cc(F)ccc1F	-	0	0	-	0	0
c1ccc(Nc2nc(N3CCOCC3)nc(N3CCOCC3)n2)cc1	0	0	?	0	16µM	0
Cc1ccc2c(c1)c(=O)c(C(=O)c1ccncc1)cn2CC(=O)Nc1ccccc1Cl	-	0	-	-	-	0
CCN(CC)c1ccc(/C=N/NC(=O)c2cccc(S(=O)(=O)N3CCOCC3)c2)c(O)c1	?	?	?	?	7.31µM	0
COC(=O)[C@@]1(Cc2ccc(OC)cc2)[C@H]2c3cc(C(=O)N4CCCC4)n(CCO)c3C[C@H]2CN1C(=O)c1ccccc1	0	?	0	0	0	0
CC(C)C(=O)N1CCC(c2nc(-c3ccc(S(=O)(=O)N4CCCC4)cc3)no2)CC1	0	0	12µM	0	0	0
CC(C)(C)c1ccc(S(=O)(=O)Nc2ccc(C(O)(C(F)(F)F)C(F)(F)F)cc2)cc1	18µM	13µM	?	21µM	0	20µM
N#Cc1ccccc1Oc1ccc(S(=O)(=O)N2CCCCC2)cn1	0	0	?	0	0	0
COC(=O)CSc1ncc2c(n1)-c1ccccc1N(Cc1ccc(Cl)cc1)S2(=O)=O	-	0	0	-	0	0
COc1ccc2c(CNCCc3ccco3)c(C(=O)O)n(Cc3ccc(F)cc3)c2c1	-	0	0	-	0	0
CC(=O)Nc1ccc(S(=O)(=O)NCC2CCC(C(=O)NCc3ccccc3Cl)CC2)cc1 (centres undefined)	-	0	0	-	0	0
COc1ccc(-n2nc3c(N4CCC(C(=O)NCc5ccccc5C)CC4)nnc(C)c3c2C)cc1	15µM	?	0	16µM	0	0
CN1CCN(CCNC(=O)c2cnn(-c3ccc(Cl)cc3)c2C2CCN(C(=O)OC(C)(C)C)CC2)CC1	-	0	?	-	0	0
CCOc1ccc(NC(=O)C2CCN(S(=O)(=O)c3c(C)noc3/C=C/c3cccs3)CC2)cc1	-	0	-	-	-	0
Cc1noc(C)c1CSc1nnc(-c2cccnc2)n1C1CCCCC1C (centres undefined)	0	0	23µM	0	0	0
COc1ccc(NC(=O)C2CC(=O)N/C(=N/N=C/c3ccccc3)S2)cc1 (centres undefined)	0	0	0	0	0	0
COn1c(SCc2ccccc2)nc2ccccc2c1=O	0	0	0	0	0	0
Cc1ccccc1C(=O)NNC(=S)NC(=O)c1ccc(Cl)cc1Cl	?	?	?	0	0	0
OCCN1CCN(Cc2cc(Cl)c3cccnc3c2O)CC1	5µM	?	5.8µM	3.2µM	?	0
SMILES	HT1080NT lethal	TGFb inhibitor	KB-V1 MDR tox	HT1080 IDH1KD tx	KB-3-1 cytotox	HepG2 viability
N#Cc1ccccc1OCC(=O)N1CCN(c2ccccc2)CC1	-	0	0	-	0	0
O=C(CNc1ccccc1)N/N=C/c1ccc([N+](=O)[O-])cc1	0	0	0	0	0	0
COc1ccc(-c2cc(C(=O)NCc3cccnc3)no2)cc1OC	0	0	20.6µM	0	0	0
Cc1c(Cl)c([N+](=O)[O-])nn1CC(=O)NCc1cccs1	0	0	18µM	0	0	0
Cc1ccc(C)c(NC2=NC3(CCCCC3)N=C(N)N2)c1	0	0	0	0	18µM	0
O=C(c1cccs1)c1coc2ccc(O)c(CN3CCOCC3)c12	0	0	2.9µM	0	0	0
CC1CCN(c2ccccc2NC(=S)NC(=O)c2ccco2)CC1	0	?	18µM	0	0	0
O=C(CSc1nc2ccccc2c(=O)n1-c1ccc(F)cc1)NCc1ccco1	0	0	11.6µM	0	0	0
CCOC(=O)C1=CCN(S(=O)(=O)c2ccccc2Br)C1c1cccc(Cl)c1 (centres undefined)	?	0	0	?	0	0
CCC(CC)C(=O)Oc1c(Sc2ccccc2[N+](=O)[O-])c(C)nn1C(C)(C)C	0	0	15µM	0	0	0
CCOc1ccc(NC(=O)c2oc3ccccc3c2NC(=O)c2ccc(OC)cc2OC)cc1	-	0	?	-	0	0
O=C1c2cccc3c(N4CCCCC4)ccc(c23)C(=O)N1c1cccc(O)c1	0	0	?	?	?	0
Cc1ccc(NC(=O)C2CCCN(c3nnc(-n4c(C)ccc4C)s3)C2)c(C)c1 (centres undefined)	-	-	-	-	-	0
O=C1c2ccccc2-c2c1c1ccccc1c(=O)n2CCO	0	0	18µM	?	0	0
Cc1ccccc1CNC(=O)C(=O)NCC(c1ccco1)S(=O)(=O)c1cccs1 (centres undefined)	-	0	0	-	0	0
COc1cc(N=Nc2ccc(Br)cc2)cc(C=O)c1O	0	0	14.6µM	0	?	0
CCOCCCNC(=O)c1cn(C)c2ccc(S(=O)(=O)N3CCCCC3)cc2c1=O	0	0	0	0	?	0
CCn1cc([N+](=O)[O-])c(C(=O)Nc2ccn(Cc3ccccc3)n2)n1	0	0	0	0	0	0
O=C1[C@H](Cc2ccccc2)NC/C=C\C[C@H](c2ccc(Cl)cc2)N1Cc1ccc(Cl)cc1	-	?	?	-	?	0
CCc1ccc(C2=NN(S(C)(=O)=O)C(c3cccs3)C2)cc1 (centres undefined)	0	0	14.6µM	0	?	0
Cc1ccc(NS(=O)(=O)c2cc(Br)cnc2N)c(Cl)c1	0	0	0	0	0	0

Screening results (PubChem)
